Screens as filed in PubChem BioAssay.
This is a sample that favours compounds with a hit; in the whole collection about 11% have one here.
L3MBTL1 inh: qHTS Assay for the Inhibitors of L3MBTL1 | Potency, µM (series often up to 57.1 µM), actives largely listed as inhibitors | AID 485360, 2010 | actives 0.66% (n = 230,000) | AlphaScreen L3MBTL1–H3K9me1 peptide binding | Lethal(3)malignant brain tumor-like protein 1 (Homo sapiens), Q9Y468; further: nearly all actives have a fitted effect of over 60% in size
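Displacement of a biotinylated histone H3(1-15) peptide monomethylated at Lys9 (75 nM) from L3MBTL1 (50 nM) was measured by AlphaScreen after a 30 min room-temperature compound incubation; cefsulodin titration served as intraplate control.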
G9a block: qHTS Assay for Inhibitors of Histone Lysine Methyltransferase G9a | Potency, µM (series often up to 102 µM), hits mostly inhibitors | Histone-lysine N-methyltransferase EHMT2 (Homo sapiens), Q96KQ7 | AID 504332, 2011 | actives 8.8% (n = 350,000) | G9a H3K9 monomethylation, AlphaScreen, 2 h; further: nearly all actives have a fitted effect of over 75% in size
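Enzyme 20 nM + cpd, 15 min RT; add b-H3K9 pep 500 nM / SAM 20 uM; 2 h RT; anti-H3K9me1 Ab 0.5 ug/mL + SA donor / anti-rabbit acceptor beads 20 ug/mL each, 10 min; AlphaScreen read.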
JMJD2A Tudor inh: qHTS Assay for Inhibitors of JMJD2A-Tudor Domain; Lysine-specific demethylase 4A (Homo sapiens), O75164; AlphaScreen JMJD2A-Tudor / H3K4me3 peptide binding; Potency, µM (titrated, usually from 114 µM), hits mostly inhibitors; actives 4.4% (n = 390,000); AID 504339, 2011; further: nearly all actives have a fitted effect of over 50% in size
Target sequence (O75164 whole entry, looked up, the tested form may be a part): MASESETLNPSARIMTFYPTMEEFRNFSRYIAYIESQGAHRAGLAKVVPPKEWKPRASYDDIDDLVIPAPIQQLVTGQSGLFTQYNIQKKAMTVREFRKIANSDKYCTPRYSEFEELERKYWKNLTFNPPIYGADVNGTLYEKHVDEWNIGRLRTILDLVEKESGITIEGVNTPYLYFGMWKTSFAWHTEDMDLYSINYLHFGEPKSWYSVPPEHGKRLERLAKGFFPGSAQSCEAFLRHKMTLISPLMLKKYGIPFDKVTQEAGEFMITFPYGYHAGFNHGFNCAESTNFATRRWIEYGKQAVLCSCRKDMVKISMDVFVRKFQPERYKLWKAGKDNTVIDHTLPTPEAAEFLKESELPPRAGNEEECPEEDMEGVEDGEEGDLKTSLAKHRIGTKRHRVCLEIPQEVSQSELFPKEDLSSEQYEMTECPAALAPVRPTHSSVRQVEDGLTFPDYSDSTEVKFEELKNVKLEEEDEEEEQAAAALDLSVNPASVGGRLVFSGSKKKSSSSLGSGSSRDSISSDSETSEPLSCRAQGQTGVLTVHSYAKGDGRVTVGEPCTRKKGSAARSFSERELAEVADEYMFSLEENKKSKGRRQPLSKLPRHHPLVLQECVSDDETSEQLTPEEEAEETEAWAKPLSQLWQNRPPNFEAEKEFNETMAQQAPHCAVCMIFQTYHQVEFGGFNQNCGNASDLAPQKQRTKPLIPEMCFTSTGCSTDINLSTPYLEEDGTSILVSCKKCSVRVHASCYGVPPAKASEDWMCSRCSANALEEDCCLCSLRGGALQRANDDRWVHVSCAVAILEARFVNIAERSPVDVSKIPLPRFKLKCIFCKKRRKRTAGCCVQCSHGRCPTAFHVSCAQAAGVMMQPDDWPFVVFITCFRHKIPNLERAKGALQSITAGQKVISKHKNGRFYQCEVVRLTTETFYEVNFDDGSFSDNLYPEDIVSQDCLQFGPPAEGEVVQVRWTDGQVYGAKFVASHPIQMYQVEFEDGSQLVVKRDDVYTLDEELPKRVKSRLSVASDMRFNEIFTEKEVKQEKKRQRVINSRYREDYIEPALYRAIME
BAZ2B block: qHTS Assay for Inhibitors of BAZ2B | Bromodomain adjacent to zinc finger domain protein 2B (Homo sapiens), Q9UIF8 | actives 4.4% (n = 360,000) | Potency, µM (series often up to 114 µM), hits mostly inhibitors | AID 504333, 2011 | AlphaScreen BAZ2B-H3K14Ac peptide displacement; further: nearly all actives have a fitted effect of over 60% in size
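AlphaScreen luminescence quantifies BAZ2B engagement of H3K14Ac peptide; the protein and biotinylated peptide are both at 50 nM final, buffer PBS pH 7.4 with 0.01% Tween-20, all steps at room temperature.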
HP1b chromo inh: HTS for Inhibitors of HP1-beta Chromodomain Interactions with Methylated Histone Tails; Chromobox protein homolog 1 (Homo sapiens), P83916; AlphaScreen HP1-beta / biotin-H3K9me3 peptide binding; Potency, µM (series often up to 114 µM), hits mostly inhibitors; actives 0.56% (n = 390,000); AID 540317, 2011; further: nearly all actives have a fitted effect of over 70% in size
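HP1-beta protein (50 nM final) preincubated 30 min at room temperature with biotinylated H3(1-18)K9me3 peptide (50 nM) in PBS pH 7.4, 0.01% Tween-20, then compound added for 30 min. AlphaScreen streptavidin donor/nickel chelate acceptor beads (10 ug/mL final), 30 min dark, luminescence read.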
Hits are given with their value; n = inactive; u = inconclusive; x = no result given; ! = not active in a repeat; [ ] = dose if it differs, or a comment. The call rests on the fitted dose curve; in most records, active means well fitted inhibition curve with a large enough effect; inconclusive means small, poorly fitted or top-dose-only effect; inactive means no such curve, though single readings can be large or run the other way.

SMILES | L3MBTL1 inh | G9a block | JMJD2A Tudor inh | BAZ2B block | HP1b chromo inh
COC(=O)c1ccc(COc2ccc(/C=N/NC(N)=S)cc2)o1 | n | 50.1µM | n | n | n
CCCNC(=O)c1ccc2c(=O)c(O)c(-c3ccc(C)cc3)[nH]c2c1 | x | n | n | n | n
C[C@@]12CC[C@@H]3c4ccc(O)cc4CC[C@H]3[C@H]1CC[C@H]2O | x | n[21.5 µM] | x | x | x
O=C(Nc1ccc2c(c1)OCO2)C1CCCCC1 | x | u | n | n | n
COCC(=O)N1CCC[C@@]2(CCN(c3ccccc3)C2)C1 | x | n[12.7 µM] | x | x | x
COc1ccc(CNC(=O)c2nc(Cn3nc(C)c(Br)c3C)no2)cc1OC | x | n | n | n | n
Cc1ccc(-c2n[nH]c(=S)n2/N=C/c2c(C)nn(-c3ccccc3)c2C)cc1 | n | 10µM | 79.4µM | n | n
CCCC(=O)NC(c1ccc(C)cc1)c1ccc2cccnc2c1O (stereo unspecified) | n | n | 56µM | 14µM | n
O=C(NC1CC1)C1Nc2ccc(OC(F)(F)F)cc2C2C=CCC12 (stereo unspecified) | x | x | n | x | n
CCc1cccc2c1NC(=O)[C@]21[C@@H]2C(=O)N(Cc3ccccc3)C(=O)[C@@H]2[C@@H]2CCCN21 | n | 45µM | n | n | n
CCc1ccc2nc(N(Cc3cccnc3)C(=O)c3ccc(C#N)cc3)sc2c1 | x | n | n | u | n
Cc1cc(=O)[nH]c(/N=C(\N)Nc2cccc3ccccc23)n1 | n | 79µM | u | 56µM | n
O=C(CCCCC(=O)NN=Cc1ccccc1O)NN=Cc1ccccc1O | x | x | n | x | n
Cc1cccc(NC(c2cccc(Cl)c2)c2ccc3cccnc3c2O)n1 (stereo unspecified) | x | n | 16µM | 10µM | n
COc1ccc(-n2c(=S)[nH]c3cc(C(=O)NCc4cccnc4)ccc3c2=O)c(OC)c1 | x | u | n | n | n
O=C(CSc1nnc(C2CC2)n1Cc1ccco1)NCC(F)(F)F | u | n | n | x | n
COc1cc(C=NNc2ccc(S(=O)(=O)Nc3ccccc3C(=O)O)cc2[N+](=O)[O-])ccc1O | u | x | 25.1µM | x | u
COc1ccc(S(=O)(=O)NC(C)C(=O)Nc2ccccc2C(F)(F)F)cc1 (stereo unspecified) | x | 11µM | n | n | n
COc1cccc(N2CCN(c3ccc(N4C(=O)CCC4=O)cc3[N+](=O)[O-])CC2)c1 | x | 50.1µM | u | u | n
COc1cc(/C=C2\SC(=Nc3ccccc3)NC2=O)cc(Cl)c1O | x | 44.7µM | u | n | n
O=C(c1ccc(C#Cc2ccccc2)o1)N1CCN(c2ccccn2)CC1 | n | 44.7µM | n | u | u
O=C(/C=C/c1cn(-c2ccccc2)nc1-c1ccc2c(c1)OCCO2)NCCO | x | n | n | n | n
CC(=O)Nc1nc(C)c(-c2csc(Nc3cccc([N+](=O)[O-])c3)n2)s1 | x | n | n | n | n
c1ccc(Cc2nnc3sc(-c4cccs4)nn23)cc1 | n | 2.2µM | n | n | n
CCOc1ccc(N2CC(C(=O)NCCc3ccc(S(N)(=O)=O)cc3)CC2=O)cc1 (stereo unspecified) | x | 25µM | n | n | n
SMILES | L3MBTL1 inh | G9a block | JMJD2A Tudor inh | BAZ2B block | HP1b chromo inh
C=CCN1C(=O)S/C(=C/c2ccsc2)C1=O | n | n | n | n | n
COc1ccc(-c2onc(C)c2C)cc1S(=O)(=O)N1CCN(c2cc(C)ccc2C)CC1 | x | n | n | n | n
O=C(Nc1cccc(S(=O)(=O)NC2=NCCCCC2)c1)c1cc(-c2ccccc2)nc2ccccc12 | n | n | n | n | n
Cc1nc2cc(C(=O)O)ccc2n1-c1ccc(C(C)C)cc1 | x | 15.8µM | n | u | n
O=C(CN1CCN(c2ncc(C(F)(F)F)cc2Cl)CC1)N1CCN(c2ncc(C(F)(F)F)cc2Cl)CC1 | x | 50.1µM | n | n | n
Cc1ccc(S(=O)(=O)N2CCCCC2)cc1C(=O)OC(C)C(=O)NCC1CCCCC1 (stereo unspecified) | n | u | n | n | n
CCOc1ccc(N(CC)S(=O)(=O)N2CCCC(C(=O)NCCc3ccccc3OC)C2)cc1 (stereo unspecified) | x | n | n | n | n
COc1ccc(C(CNC(=O)C(CC(C)C)NS(=O)(=O)c2ccc(C)cc2)N2CCOCC2)cc1 (stereo unspecified) | n | n | n | n | n
Cc1cc(=O)n(C)c(=O)n1CCCCCN1CCCC1 | 28µM | u | 2.5µM | 50µM | u
O=C(COc1ccccc1)NCC(c1cccs1)S(=O)(=O)c1ccc(Cl)cc1 (stereo unspecified) | x | 10µM | 18µM | n | 14µM
Clc1ccccc1CN1CCSCC1 | n[2.29 µM] | n[0.501 µM] | 25µM | u | u
O=C(/C=C/c1ccccc1)c1ccc2c(c1)OCO2 | n | n | n | n | n
CC1CC=CC2C1C(=O)N(Cc1ccccc1)C2c1ccc(F)c(/C=C/c2ccccc2)c1 (stereo unspecified) | x | x | n | x | n
O=S(=O)(Nc1ccc2c(c1)OCO2)c1ccccc1 | x | 14µM | n | n | n
CC(C)n1c(=O)c2c(O)cc(=O)oc2c2ccccc21 | n | n[0.0925 µM] | 50µM | n | n
CCN(CC)CCC(=O)c1ccc(F)cc1 | n | 39.8µM | n | n | n
NC(=O)c1ccc(SCC(=O)OCC(=O)N2CCN(C(=O)c3ccco3)CC2)c([N+](=O)[O-])c1 | u | 56.2µM | n | n | n
Cc1ccc(Nc2ccc(C(F)(F)F)cc2[N+](=O)[O-])cc1 | n | 3.2µM | u | u | u
COc1ccc(C(=O)[C@H]2[C@H]3C(=O)N(c4ccccc4)C(=O)[C@H]3C3C=CC=NN32)cc1 (stereo partly specified) | x | u | u | n | n
Cn1c(SCC(=O)c2cc3ccccc3o2)nnc1-c1ccccc1 | n | 11.2µM | u | n | n
Cc1ccc(N2CCN(c3ccc(NC(=O)CCC(=O)O)cc3)CC2)cc1 | n | u | n | n | n
Cc1ccc2oc(=O)c3cc(C(=O)Nc4ccccc4C(N)=O)sc3c2c1 | x | n | n | n | n
COc1cc(OC)c(C=CC(=O)c2ccccc2O)c(OC)c1 | x | x | u | x | 28.2µM
N#CC(C#N)=C1C=CC=CN1/C(=C\c1ccco1)C(=O)c1ccc(Br)cc1 | n | 11µM | u | u | n
Cc1[nH]n(-c2ccccc2)c(=O)c1N=Nc1cccc(S(=O)(=O)N2CCOCC2)c1 | n | n | 56.2µM | n | u
SMILES | L3MBTL1 inh | G9a block | JMJD2A Tudor inh | BAZ2B block | HP1b chromo inh
Cn1ccc(C(=O)Nc2sc3c(c2C(N)=O)CCCCC3)n1 | x | 22.4µM | n | n | n
CN1C(=O)c2ccc(NC(=S)NC(=O)C(C)(C)C)cc2C1=O | n | 45µM | n | n | n
CCCCN(CCCNC(=O)C1CCN(S(=O)(=O)N2CCOCC2)CC1)c1ccccc1 | n | 40µM | u | n | n
COc1ccc(OC)c(C2Nc3c(Cl)ccc(C(=O)O)c3C3C=CCC32)c1 (stereo unspecified) | n | 20µM | u | n | u
CC(=O)Nc1sc(N/N=C/c2ccc(N(C)C)cc2)nc1-c1ccc(C)cc1 | n | 8.91µM | 44.7µM | 28.2µM | u
Cc1cc(=O)[nH]c(/N=C(\N)Nc2ccc(Oc3ccccc3)cc2)n1 | x | n[12.7 µM] | n | n | n
